# From PubChem BioAssay
# ROMK mod: modulates human ROMK potassium channel activity; P48048; Tet-inducible ROMK, thallium flux fluorescence; actives lie on both sides; B-score at 10 µM; actives 2% (n = 130,000);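 active = signal ratio slope over the read window, or its plate-corrected B-score, at least 3 SD from the plate mean, either direction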;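 also: B-score of the F/F0 ratio slope over 7 to 12 s after thallium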
# Target sequence (P48048 whole entry, looked up): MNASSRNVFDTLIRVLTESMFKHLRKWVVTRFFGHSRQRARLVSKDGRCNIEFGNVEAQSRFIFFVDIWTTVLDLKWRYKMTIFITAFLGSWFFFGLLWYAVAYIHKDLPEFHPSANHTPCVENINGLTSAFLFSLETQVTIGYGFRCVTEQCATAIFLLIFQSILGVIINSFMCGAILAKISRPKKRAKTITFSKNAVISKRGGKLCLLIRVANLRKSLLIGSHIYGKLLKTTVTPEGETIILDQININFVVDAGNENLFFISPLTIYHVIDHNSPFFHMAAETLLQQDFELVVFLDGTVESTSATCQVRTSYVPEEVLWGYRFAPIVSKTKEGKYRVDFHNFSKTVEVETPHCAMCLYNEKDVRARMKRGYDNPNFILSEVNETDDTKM
# INS promoter inh: TRM-6 insulin promoter activity inhibition; TRM-6 cells (human fetal islet line), insulin promoter-eGFP reporter, imaging; reporter expression induced with tamoxifen; actives 0.9% (n = 130,000); inhibition, % at 2 µM;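 active = inhibition above the mean plus 3 SD, with well images judged a real hit on visual review, cut at about 60% in these data, passing the limit was not always enough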
# Insulin prom up: MIN6 insulin promoter up-regulation; MIN6 insulin promoter-GFP reporter, high-content imaging; stronger effect = higher value; actives 0.3% (n = 190,000); z-score at 5 µM;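 active = z-score above 3 at 5 µM with at least 500 cells counted in the well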
# HSV augment: increases HSV replication in cells. actives 0.005% (n = 220,000). maximum fold increase. HSV replication augmentation in cells, fold increase; in the data active = maximum fold increase above about 1.5; tested in PC3 cells
# TbHK1 inh: T. brucei hexokinase 1 inhibition; recombinant TbHK1, G6PDH-coupled NADH A340; inhibition, % at 10 µM; actives 0.11% (n = 220,000); AID 1430;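 active = inhibition of 50% or more in the single-dose primary screen; inactive = inhibition below 50%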
# G6PDH counter: counter-screen for TbHK1 inhibitors: Leuconostoc G6PDH inhibition; shares compounds with TbHK1 inh; purified G6PDH, NADH absorbance, 1 h; inhibition, % at 10 µM; actives 7% (n = 210);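 active = at least 50% inhibition in the glucose-6-phosphate dehydrogenase coupled counterscreen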
# TbHK1 rescreen: T. brucei hexokinase 1 inhibition, rescreen; shares compounds with TbHK1 inh; recombinant TbHK1, G6PDH-coupled NADH A340 absorbance; inhibition, % at 10 µM; actives 10% (n = 210);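 active = inhibition of at least 50% in both of the two screening runs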
# A number is an active result; n = inactive; u = inconclusive; x = no result shown; ! = not confirmed by another sample. Many of the other results were omitted from the sample, so hits are more common in it than they were.
SMILES,ROMK mod,INS promoter inh,Insulin prom up,HSV augment,TbHK1 inh,G6PDH counter,TbHK1 rescreen
COc1ccccc1C1CCN(C(=O)c2cccs2)CC1,n,x,n,n,50.2,n,n
CCN(CC(=O)NC1CCS(=O)(=O)C1)S(=O)(=O)c1ccc(C)cc1C (stereo not given),n,n,n,n,n,x,x
O=C(NCc1ccccn1)C(=O)Nc1nc(C23CC4CC(CC(C4)C2)C3)cs1,n,x,n,n,n,x,x
OC(CNCC1CCCO1)Cn1c2ccc(Cl)cc2c2cc(Cl)ccc21 (stereo not given),x,n,n,n,n,x,x
Cc1c(Cl)cccc1N1C(=O)C2ON(c3ccccc3)C(c3cccnc3)C2C1=O (stereo not given),n,n,n,n,51,n,n
CC1(C)Cc2c(C#N)c(N)sc(=S)c2CO1,n,n,n,n,73,101,68
COc1ccc(NC(=O)/C(Cl)=C(/Cl)S(=O)Cc2ccc(Cl)cc2)cn1 (stereo not given),n,n,n,n,n,x,x
COc1ccc(/C=C/CN2CCCC(CCC(=O)NCc3ccc(F)c(F)c3)C2)cc1 (stereo not given),n,n,n,n,n,x,x
COc1ccc(C2CC(c3cccs3)=NN2C(=O)COC(=O)c2cncc(Br)c2)cc1OC (stereo not given),n,x,n,n,n,x,x
COc1ccc(C(=O)C2=NN(C(C)=O)CC2c2ccco2)cc1 (stereo not given),x,n,n,x,n,x,x
Cc1ccc(CNC(=O)CCS(=O)(=O)c2ccc(Br)cc2)cc1,x,n,n,n,68.3,n,79.2
CC(=O)/C=C(/C)NC(Cc1c[nH]c2ccccc12)C(=O)O (stereo not given),n,n,n,n,51!,n,n
COc1ccc(CCn2nnnc2C(CC(C)C)N2CCC(C(N)=O)CC2)cc1OC (stereo not given),x,x,x,n,n,x,x
CCOC(=O)c1ccc(NC(=O)c2ccccc2C)cc1,n,n,n,n,n,x,x
CC(=O)Nc1ccc(OCC(O)Cn2nc(C)c(Br)c2C)cc1 (stereo not given),n,n,n,n,n,x,x
COC(=O)NCCOC(=O)N(O)c1ccc(Br)cc1,x,n,n,n,57,n,n
CC(C)C(O)P(=O)(OCc1ccccc1)c1ccc(N(C)C)cc1 (stereo not given),x,n,n,n,56.5,n,n
COc1ccc(C([O-])=Nc2ccc[n+](-c3nc4ccccc4nc3NS(=O)(=O)c3ccccc3)c2)cc1,x,x,n,n,n,x,x
CC(C)CNC(=O)NC1C(NC(=O)NCC(C)C)N(C)C(=O)N1C (stereo not given),x,n,n,n,57,n,n
CC1CCCC(NC(=O)COC(=O)CN2C(=O)C3CCCCC3C2=O)C1C (stereo not given),x,x,n,n,n,x,x
CSCCC(NC(=O)c1ccccc1C)C(=O)O (stereo not given),n,x,n,n,n,x,x
O=C(CNC(=O)c1cccc(F)c1)OCC(=O)N1CCCCC1,x,x,n,n,n,x,x
N#C/C(=C\c1ccc(-c2ccc(C(=O)O)cc2)o1)C(=O)NCC1CCCO1 (stereo not given),n,n,n,n,n,x,x
COc1ccc2cc(C(=O)NCc3ccco3)c(=O)oc2c1,x,n,n,n,n,x,x
CCCCn1c(NC(=S)Nc2ccccc2)nc2ccccc21,n,n,n,n,61.7,n,n
SMILES,ROMK mod,INS promoter inh,Insulin prom up,HSV augment,TbHK1 inh,G6PDH counter,TbHK1 rescreen
CC1SCC(NC(=O)c2ccc(Cl)cc2)CS1 (stereo not given),n,x,n,u,50.9,n,n
Cc1ccc(NC(=O)c2cc(N3C(=O)C=CC3=O)ccc2N2CCOCC2)cc1Cl,n,n,n,n,n,x,x
CCCCCCc1cc2cc(S(=O)(=O)c3ccc(F)cc3)c(=O)oc2cc1O,x,x,n,n,n,x,x
CCOC(=O)N1CCN(S(=O)(=O)c2ccc(C(=O)NNc3nc4c(C)cccc4s3)cc2)CC1,n,n,n,n,n,x,x
CCN(CC)CCCN1C(=O)c2oc3ccccc3c(=O)c2C1c1cccnc1 (stereo not given),n,n,n,n,54,n,n
NC(=O)SC/C(=N\S(=O)(=O)c1ccccc1)Nc1ccccc1,x,n,n,n,58,n,n
CC[C@@H]1CC=C[C@H]2[C@H]1C(=O)N(Cc1ccccc1)[C@H]2c1ccc2ccccc2c1,x,x,x,n,n,x,x
COc1cc(/C=C(\C#N)c2nc3c(s2)CCCC3)ccc1O,n,n,x,n,54,n,88
CC(C)c1ccc2[nH]c(O)c(N=NC(=S)NCCc3ccccc3)c2c1,x,x,n,n,n,x,x
Cc1ccc(N=C2C(=S)N(c3ccc(C)cc3)C(=N)N2/N=C/c2ccc(Cl)cc2)cc1,n,n,x,n,n,x,x
NC(=O)C1CCN(C(=O)c2cc(S(=O)(=O)N3CCOCC3)c(Cl)cc2Cl)CC1,x,n,n,n,68.5,n,n
CC(O)c1nc2ccc(Cc3ccc4nc(C(C)O)[nH]c4c3)cc2[nH]1 (stereo not given),x,n,n,n,55,n,n
O=C(NNc1ccc(Cl)cc1)c1c(F)cccc1Cl,x,x,n,n,n,x,x
CCCn1c(SCC(=O)Nc2c(C)cccc2CC)nnc1C(C)C,x,n,n,n,n,x,x
O=C(/C=C/c1cc[n+](CC(=O)c2ccc3cccc4c3c2CC4)cc1)c1ccc2cccc3c2c1CC3,n,x,n,n,75.1,99.7,n
CCCn1c(SCC(=O)Nc2ccccc2CC)nnc1C(C)C,x,n,n,n,65,n,n
Cc1ccc(NC(=O)C(C)N2C(=O)c3ccccc3C2=O)nc1 (stereo not given),n,x,n,n,n,x,x
O=C(NC1CCCCC1)C1CCN(S(=O)(=O)N2CCOCC2)CC1,x,n,n,n,58,n,n
CCC1Oc2ccccc2N(CC(=O)Nc2ccccc2OC)C1=O (stereo not given),x,n,n,n,50.7,n,n
Cc1cc(NC(=O)COC(=O)CCCOc2ccc(Cl)cc2C)no1,x,n,n,n,55,n,n
CC(=O)c1ccc(NC(=O)C2CC(c3ccc(F)cc3)=NO2)cc1 (stereo not given),x,n,n,n,51.9,n,n
COc1cc(/C=C2\SC(=S)N(Nc3ccccc3)C2=O)ccc1O,x,n,n,u,n,x,x
O=C(N/N=C/C=C\c1ccco1)c1cccnc1,x,n,n,n,n,x,x
CC1=C(C)CS(=O)N(c2ccc(S(N)(=O)=O)cc2)C1 (stereo not given),x,n,n,n,n,x,x
Cc1ccc(-c2nc(N)s[n+]2-c2ccccc2)cc1,n,n,n,n,98,n,95
SMILES,ROMK mod,INS promoter inh,Insulin prom up,HSV augment,TbHK1 inh,G6PDH counter,TbHK1 rescreen
Nc1nonc1-c1nc2ccccc2n1CC(=O)N/N=C\c1ccc(-c2ccc(Cl)cc2)o1,x,n,n,n,52,108,n
COc1ccc(CCNC(=O)C2CCCCC2C(=O)O)cc1OC (stereo not given),x,n,n,n,58.7,n,n
Cc1oc(-c2ccccc2F)nc1CSCC(=O)NCc1ccc2c(c1)OCO2,x,n,n,n,61.0,n,n
Nc1nc(SCC(=O)Nc2ccc3c(c2)OCO3)n[nH]1,n,x,n,n,n,x,x
S=C(NCCc1ccccc1)Nc1c(Cl)cccc1Cl,n,x,n,n,n,x,x
CCN(CC)S(=O)(=O)c1ccc(C(=O)NCc2n[nH]c(=S)n2Cc2ccccc2)cc1,x,n,n,n,60.5,n,n
O=C(CN1C(=O)S/C(=C/c2ccncc2)C1=O)N1CCOCC1,n,n,n,n,n,x,x
COC(=O)c1[nH]c(=O)c2ccccc2c1OCc1ccccc1,x,n,n,n,54,n,n
O=C1CN(C(=O)COC(=O)CCC(=O)c2ccc3c(c2)OCCO3)c2ccccc2N1,x,n,n,n,50.1,n,n
